This excerpt belongs to a sample that is enriched for hits.
Pf Dd2 inh: Plasmodium falciparum Dd2 growth inhibition; P. falciparum Dd2 growth, SYBR Green, 72 h; Potency, µM (series often up to 28.9 µM), for the others: at the top dose activity, negative = inhibition, most hits filed as inhibitors; actives 4.3% (n = 120,000); AID 1347417; active means well fitted inhibition curve with a large enough effect;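 further: plate controls were DMSO vehicle for no effect and reference drug for full effect; nearly all actives have a fitted effect of over 65% in size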
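Readout: SYBR Green fluorescence, 485 nm excitation, 535 nm emission, after ~16 h lysis at 37C. Before that, Dd2-infected red cells (2.5% hematocrit) grew 72 h with compound, 29 uM top final concentration.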
An asterisk follows results filed as active; [ ] = remark or other dose. Potency means the concentration at half of the fitted maximal effect.

Cc1cc(N2CCN(C)CC2)nc2ccc(NC(=O)Nc3ccccc3Cl)cc12 was read as Pf Dd2 inh 3.16µM*.
CC(C)=CCn1c(-c2cc(C)oc2C)cn2cc(C(=O)N[C@@H](C)C(N)=O)nc2c1=O was read as Pf Dd2 inh -6.9%.
Screening O=[S+]1([O-])NCC2(CCN(Cc3ccc(OC(F)(F)F)cc3)C2)Nc2ccccc21 (stereo not given) returned Pf Dd2 inh -11.6%.
Cc1oc2ccc(O)c(CN(C)Cc3ccccc3)c2c1C(=O)Nc1ccccc1 was read as Pf Dd2 inh 1.12µM*.
Screening CCOC(=O)c1cccc(NC(=O)c2cc3sccc3n2Cc2ccc(Cl)cc2)c1 returned Pf Dd2 inh 11.2µM*.
Screening O=C1N(Cc2ccc(F)cc2)CCCC12CCN(CC1CCCC1)C2 (stereo not given) returned Pf Dd2 inh 3.98µM*.
`CCOCCCNC(=O)N1Cc2ccccc2OC2(CCN(C)CC2)C1` gave Pf Dd2 inh inactive.
`COc1ccc(-c2nn3c(=O)cc(CN4CCN(C(=O)/C=C/c5ccccc5)CC4)nc3s2)cc1` gave Pf Dd2 inh -19.8%.
`Cc1cc(C(=O)N2CC[C@H](NS(=O)(=O)c3cccs3)C[C@H]2C(=O)N[C@H](CC(C)C)C(N)=O)n(C)n1` gave Pf Dd2 inh -10.5%.
For COc1ccc(F)cc1-c1ccc(C=O)cc1 the results were Pf Dd2 inh 3.0%[44.1 µM].
Screening CC(=O)N1CCCN(c2ncc(S(C)(=O)=O)c(C3CCCNC3)n2)CC1 (stereo not given) returned Pf Dd2 inh 5.0%.
`COc1ccc(-c2noc([C@@H]3C[C@H](NS(=O)(=O)c4ccccc4)CN3C)n2)cc1` gave Pf Dd2 inh inactive.
For CCCCOc1ccc(C(=O)Nc2sc3c(c2C(=O)OCC)CCCCC3)cc1 the results were Pf Dd2 inh -16.9%.
Screening COc1ccc(C(=O)N2CCC[C@H]2c2nc(-c3ccc(OC)c(OC)c3)no2)c(C)c1 returned Pf Dd2 inh -15.7%.
Screening COc1ccccc1CCC(=O)N1CC[C@@H]2[C@@H](CCC(=O)N2CCN)C1 returned Pf Dd2 inh -3.4%.
Screening CCCc1ccc(S(=O)(=O)N2CCN(C3CCN(CCOC)C3=O)CC2)cc1 (stereo not given) returned Pf Dd2 inh inactive.
For CCN1C(=O)CCN(C(=O)c2c(C)noc2C)CC12CCOCC2 the results were Pf Dd2 inh 18.1%.
Screening O=C(c1ccco1)N1CCC2(CCN(CCCn3cccn3)CC2)C(CO)C1 (stereo not given) returned Pf Dd2 inh -4.3%.
`COc1cccc(CN2C[C@@H](F)[C@@H](OCc3nc4ccccc4[nH]3)C2)n1` gave Pf Dd2 inh inactive.
`Cc1cccc(CC(=O)N2CCC3(CCCCO3)CC2)c1` gave Pf Dd2 inh -1.2%.
For O=C(Nc1ccccc1)C1=NO[C@@H]2CN(Cc3ccc4[nH]ccc4c3)C[C@H]12 the results were Pf Dd2 inh -1.9%[44.1 µM].
`CN(CC1CCOC1)C(=O)NCc1cccc(F)c1` (stereo not given) gave Pf Dd2 inh 37.3%[5.79 µM].
For CC(C)CCNC(=O)C1CC(=O)N(c2n[nH]c3cc(Br)ccc23)C1 (stereo not given) the results were Pf Dd2 inh -4.7%.
COCC1CN(C(=O)CCc2cccc(OC)c2)CC12CCNCC2 (stereo not given) was read as Pf Dd2 inh 32.7%.
`CCn1ncc(N2CCCC(CC(=O)N3CCCCC3)C2)cc1=O` (stereo not given) gave Pf Dd2 inh inactive.
`Cc1cccc(C(=O)Nc2cccc(-c3ccc(N4CCN(C)CC4)nn3)c2)c1` gave Pf Dd2 inh 12.6µM*.
Screening COC[C@@H]1CN(C(=O)c2ccc3c(c2)OCO3)C[C@H]1c1ccccn1 returned Pf Dd2 inh -26.2%.
`C[C@@H]1CN(c2ccc3nnc(-c4ccccn4)n3n2)C[C@H](C)O1` gave Pf Dd2 inh 21.1%[44.1 µM].
Cc1nn2c(=O)cc(COC(=O)c3ccc(C(C)(C)C)cc3)nc2s1 was read as Pf Dd2 inh 18.0%.
For CCN1CCN(C(=O)C2CCCCC(=O)N2)CC1 (stereo not given) the results were Pf Dd2 inh 6.3%.
Screening CCOCCCNC(=O)N1CC(Oc2ccc(-c3nc(C)no3)cc2)C1 returned Pf Dd2 inh 52.4%[5.79 µM].
`COc1cc2c(cc1OC)C(COc1cccc(C(F)(F)F)c1)N(C(=O)c1ccc(S(=O)(=O)N3CCCC3)cc1)CC2` (stereo not given) gave Pf Dd2 inh 7.94µM*.
COc1ccc2c(c1)c(=O)c(S(=O)(=O)c1ccccc1)cn2CC(=O)Nc1ccc2c(c1)OCO2 was read as Pf Dd2 inh -2.3%.
`CCN1CCC(N(Cc2ccc3c(c2)OCO3)C(=O)Nc2cc(Cl)ccc2C(=O)OC)CC1` gave Pf Dd2 inh 3.55µM*.
`Cc1nccn1CCCNC(=O)c1ccc2nc(C3CC3)oc2c1` gave Pf Dd2 inh -9.6%.
O=C(NCCc1cccs1)c1ccc(Cn2c(SCc3ccccc3)nc3cccnc32)cc1 was read as Pf Dd2 inh 11.2µM*.
`Cc1noc(C)c1-c1cc(-c2ccc(CO)cc2)cn2cncc12` gave Pf Dd2 inh -22.7%[44.1 µM].

Screening results as filed in PubChem.
